This is an account of results in PubChem BioAssay.

Active and inactive are the calls of the source.

The nature of assay [1]: E. coli DRC41 culture turbidity changes, primary screen, E. coli filamentation inducer project, strain DRC41, OD650, 48 h (AID 1152).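 Further: E. coli MC1000 strain DRC41 lacking acrAB efflux pump and sulA.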 To be noted: E. coli DRC41 (acrAB sulA), higher = more signal, called active from +8 up or from −8 down.
The nature of assay [2]: small-molecule binders of probe aLefty1, primary screen, biochemical, small-molecule microarray, 635/667 nm fluorescence (AID 1153).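 Further: score merges spot fluorescence with signal-to-noise ratio from the scanned slide images.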 As to conditions: higher = more signal.
A short description of assay [3]: PSAC antagonists in infected red cells, primary screen, cell-based, P. falciparum Indochina, OD700, 1 h (AID 1154). To be noted: P. falciparum Indochina infected RBC osmotic lysis, higher = more signal, called active from +8 up or from −8 down.
Assay [4] can be described thus: PSAC antagonists in infected red cells, primary screen, cell-based, P. falciparum Indochina, OD700, 2 h (AID 1155).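 Further: lysis reports solute entry through the parasite surface anion channel PSAC; channel blockers reduce lysis of infected cells.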 To be noted: P. falciparum Indochina infected erythrocytes, osmotic lysis OD700; higher = more signal, called active from +8 up or from −8 down.
A short description of assay [5]: osmotic lysis modulators in infected erythrocytes, primary screen, PSAC antagonist project, cell-based, P. falciparum Indochina, OD700, 3 h (AID 1156). As to conditions: higher = more signal, called active from +8 up or from −8 down.
Assay [6] can be described thus: PSAC antagonists in infected red cells, primary screen, cell-based, P. falciparum Indochina, OD700, 18 h (AID 1157). As to conditions: P. falciparum Indochina infected erythrocytes, osmotic lysis OD700, 18 h; higher = more signal, called active from +8 up or from −8 down.
Assay [7] can be described thus: modulators of S6 phosphorylation in cells, primary screen, cell-based, A549, cytoblot, luminescence, serum-stimulated (AID 1158).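 Further: serum-stimulated A549 lung adenocarcinoma cells; signal is phosphorylated S6 detected by cytoblot immunostaining with HRP secondary.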 To be noted: A549 phospho-S6 cytoblot, 5 h, higher = more signal.
The target in assay [8] is NADPH oxidase 2 (Homo sapiens) (UniProt P04839). Briefly: NOX2-dependent H2O2 signal modulators, primary screen, NOX inhibitor project, cell-based, HEK293-NOX2, PMA-stimulated, Amplex Red fluorescence (AID 1159). Further: test concentration not given here. To be noted: 45 min, higher = more signal, called active from +8 up or from −8 down.
Sequence of NADPH oxidase 2 (Homo sapiens) (P04839 whole entry, looked up): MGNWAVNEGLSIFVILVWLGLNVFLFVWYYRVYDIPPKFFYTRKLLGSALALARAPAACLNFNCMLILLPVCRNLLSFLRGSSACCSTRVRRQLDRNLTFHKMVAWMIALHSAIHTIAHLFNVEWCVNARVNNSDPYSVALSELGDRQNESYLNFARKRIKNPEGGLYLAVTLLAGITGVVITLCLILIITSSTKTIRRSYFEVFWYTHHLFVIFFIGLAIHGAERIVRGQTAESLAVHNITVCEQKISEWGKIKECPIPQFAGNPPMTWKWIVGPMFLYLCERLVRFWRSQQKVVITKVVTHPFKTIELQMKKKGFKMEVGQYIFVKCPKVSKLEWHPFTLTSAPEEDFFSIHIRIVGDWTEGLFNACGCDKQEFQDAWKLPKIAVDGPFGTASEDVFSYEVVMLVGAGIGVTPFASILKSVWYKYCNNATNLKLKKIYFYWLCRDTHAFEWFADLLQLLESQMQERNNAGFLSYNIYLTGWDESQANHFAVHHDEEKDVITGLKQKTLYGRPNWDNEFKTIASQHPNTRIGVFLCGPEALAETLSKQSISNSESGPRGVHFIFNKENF
For assay [9], the target named is NADPH oxidase 4 (Homo sapiens) (UniProt Q9NPH5). Briefly: NOX4-dependent H2O2 signal modulators, primary screen, NOX inhibitor project, cell-based, HEK293-NOX4, tetracycline-induced, Amplex Red fluorescence (AID 1160). To be noted: 45 min, higher = more signal, called active from +8 up or from −8 down.
Sequence of NADPH oxidase 4 (Homo sapiens) (Q9NPH5 whole entry, looked up): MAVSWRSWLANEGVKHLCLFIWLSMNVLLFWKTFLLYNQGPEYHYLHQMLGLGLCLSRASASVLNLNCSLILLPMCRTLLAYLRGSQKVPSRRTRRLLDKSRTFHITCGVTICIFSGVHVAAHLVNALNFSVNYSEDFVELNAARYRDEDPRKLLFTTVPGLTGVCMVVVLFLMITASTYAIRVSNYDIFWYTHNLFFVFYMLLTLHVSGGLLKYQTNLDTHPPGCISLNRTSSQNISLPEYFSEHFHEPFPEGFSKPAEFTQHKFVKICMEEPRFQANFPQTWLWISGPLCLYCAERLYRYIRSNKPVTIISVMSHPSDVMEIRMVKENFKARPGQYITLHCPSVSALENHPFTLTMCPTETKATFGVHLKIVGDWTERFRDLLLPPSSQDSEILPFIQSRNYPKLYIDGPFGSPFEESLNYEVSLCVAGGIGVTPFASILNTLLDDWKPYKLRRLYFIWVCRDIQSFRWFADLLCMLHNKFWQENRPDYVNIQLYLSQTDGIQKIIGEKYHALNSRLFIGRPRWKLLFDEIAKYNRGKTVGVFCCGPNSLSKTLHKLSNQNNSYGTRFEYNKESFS
In assay [10] the target is NADPH oxidase 5 (Homo sapiens) (UniProt Q96PH1). Briefly: NOX5-dependent H2O2 signal modulators, primary screen, NOX inhibitor project, cell-based, HEK293-NOX5, Amplex Red fluorescence (AID 1161). As to conditions: HEK293-NOX5, ionomycin, 45 min, higher = more signal.
Sequence of NADPH oxidase 5 (Homo sapiens) (Q96PH1 whole entry, looked up): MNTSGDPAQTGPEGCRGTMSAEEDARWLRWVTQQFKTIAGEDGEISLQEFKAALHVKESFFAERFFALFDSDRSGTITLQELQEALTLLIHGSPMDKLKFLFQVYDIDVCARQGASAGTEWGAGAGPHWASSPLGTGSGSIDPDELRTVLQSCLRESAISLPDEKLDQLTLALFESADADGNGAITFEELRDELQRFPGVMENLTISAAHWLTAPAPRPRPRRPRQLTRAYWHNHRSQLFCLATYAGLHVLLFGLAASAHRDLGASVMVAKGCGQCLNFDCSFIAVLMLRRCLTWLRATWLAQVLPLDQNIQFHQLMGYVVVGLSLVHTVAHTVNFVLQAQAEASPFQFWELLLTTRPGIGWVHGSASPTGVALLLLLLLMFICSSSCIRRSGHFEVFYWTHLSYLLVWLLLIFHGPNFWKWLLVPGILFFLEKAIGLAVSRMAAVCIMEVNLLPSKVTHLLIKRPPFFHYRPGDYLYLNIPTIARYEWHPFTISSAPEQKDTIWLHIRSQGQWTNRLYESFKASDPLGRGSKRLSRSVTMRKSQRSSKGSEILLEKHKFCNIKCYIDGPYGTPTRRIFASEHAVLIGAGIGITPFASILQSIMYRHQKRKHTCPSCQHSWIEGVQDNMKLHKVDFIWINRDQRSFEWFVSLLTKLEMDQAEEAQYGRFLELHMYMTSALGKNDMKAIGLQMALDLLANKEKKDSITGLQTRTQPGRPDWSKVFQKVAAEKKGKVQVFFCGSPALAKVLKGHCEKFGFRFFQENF
Assay [11] can be described thus: A549 cell viability effects, profiling panel, calcein-AM fluorescence, 48 h, basal (AID 1162). Further: test concentration not given here. To be noted: higher = more signal.
The nature of assay [12]: adipocyte viability effects, profiling panel, cell-based, 3T3-L1 adipocytes, calcein-AM fluorescence, 48 h, basal (AID 1163). Further: test concentration not given here. As to conditions: 3T3-L1 adipocytes viability, higher = more signal.
Assay [13] is described as follows: HepG2 cell viability effects, profiling panel, calcein-AM fluorescence, 48 h, basal (AID 1164). Further: test concentration not given here. To be noted: higher = more signal.
Assay [14] can be described thus: MM1S cell viability effects, profiling panel, calcein-AM fluorescence, 48 h, basal (AID 1165).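 Further: viability of MM1S multiple myeloma cells under basal unstimulated conditions; test concentration not given here.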 To be noted: higher = more signal.
A short description of assay [15]: basal RPMI8226 viability, no added stimulus, profiling panel, cell-based, calcein-AM fluorescence, 48 h, PK04 Diversity Set (AID 1166).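 Further: cells grown under basal conditions without added stimulus; test concentration not given here.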 As to conditions: RPMI8226 myeloma viability, higher = more signal.
Assay [16] can be described thus: basal HepG2 mitochondrial membrane potential changes, profiling panel, cell-based, JC-1 fluorescence, 24 h, 100 nL compound (AID 1167). Further: test concentration not given here. As to conditions: higher = more signal.
The nature of assay [17]: basal 3T3-L1 adipocyte mitochondrial potential changes, profiling panel, cell-based, JC-1 fluorescence, 3T3-L1 adipocytes, 24 h, 100 nL compound (AID 1168). Further: test concentration not given here. As to conditions: JC-1 mitochondrial fluorescence, higher = more signal, called active from +8 up or from −8 down.
The nature of assay [18]: basal RPMI8226 mitochondrial membrane potential changes, profiling panel, cell-based, JC-1 fluorescence, 24 h, 100 nL compound (AID 1169). Further: test concentration not given here. To be noted: RPMI8226 myeloma, JC-1 mitochondrial potential fluorescence, higher = more signal.
The nature of assay [19]: basal MM1S mitochondrial membrane potential changes, profiling panel, cell-based, JC-1 fluorescence, 24 h, 100 nL compound (AID 1170). Further: test concentration not given here. As to conditions: higher = more signal.
The nature of assay [20]: A549 lung cancer cell viability effects, profiling panel, resazurin fluorescence, 24 h, PK04 Diversity Set (AID 1171). Further: test concentration not given here. As to conditions: higher = more signal, called active from +8 up or from −8 down.

As for `O=[N+]([O-])c1ccc(C[n+]2ccc(CCCO)cc2)o1`, the z-score was -0.934 (inactive) in assay [1]; 1.21 (inactive) in [3]; 0.331 (inactive) in assay [4]; 0.616 (inactive) in [5]; 0.377 (inactive) in assay [6]; 0.437 in assay [7]. Moreover, the z-score is 0.00328 (inactive) in assay [8]; -3.09 (inactive) in assay [9]; -0.4 in assay [10]; -0.38 in assay [11]; 1.01 in assay [12]; -0.405 in assay [13]. Also, the z-score in assay [14] was -0.41; in assay [15], -2.35; in [16], -1.07; in assay [17], -0.266 (inactive); in assay [18], -0.614; in [19], 0.5. Also, the z-score in assay [20] was -0.77 (inactive). Moreover, the composite z-score in [2] is -0.0162.

Turning to `CN1C(=O)C2C=CC(C(O)c3ccccc3)N(NC(=O)OC(C)(C)C)C2C1=O` (stereo not given), the z-score in assay [1] was -1.18 (inactive); in assay [3], -0.0278 (inactive); in assay [4] it was 0.519 (inactive); in assay [5] it was 0.303 (inactive); in assay [6] it was 1.25 (inactive); in [7] it was -1.04. Moreover, the z-score in assay [8] was -1.08 (inactive); in [9], -0.302 (inactive); in assay [10], -1.87; in assay [11] it was -1.66; in assay [12] it was 0.103; in [13], -0.983. In addition, the z-score in assay [14] is -0.965; in [15] it was -0.386; in assay [16], -1.22; in assay [17], -0.0572 (inactive); in [18] it was -0.306; in [19] it was 0.32. Further, the z-score in [20] was -0.449 (inactive). In assay [2], this compound had a composite z-score of 0.199.

In the case of `CS(=O)(=O)CCOC(=O)C1=CC(c2ccc(CO)cc2)=CC(c2cccs2)N(Cc2cccc(OC(F)(F)F)c2)C=C1C(=O)OCCS(C)(=O)=O` (stereo not given), the z-score in assay [1] was -2.86 (inactive); in [3], 14.8 (active); in [4], 4.37 (inactive); in assay [5], 0.869 (inactive); in assay [6], 1.95 (inactive); in [7], 0.158. Also, the z-score in [8] is -2.07 (inactive); in assay [9], -1.09 (inactive); in assay [10] it was -2.37; in assay [11], 0.0527; in [12], 0.171; in assay [13], -1.31. The z-score in assay [14] is -3.31; in [15] it was -3.27; in [16], -2.84; in assay [17], 0.384 (inactive); in [18], -0.722; in assay [19] it was -1.28. Also, the z-score in assay [20] was -0.481 (inactive). The compound also registered a composite z-score in assay [2] of 0.0575.

On to `COCCOC(=O)N1C(=O)[C@@]2(c3cc(C#CCCO)ccc31)[C@H](C(=O)NC[C@H](O)c1ccccc1)[C@H]1C(=O)O[C@H](c3ccccc3)[C@H](c3ccccc3)N1[C@@H]2c1ccc(OCCO)cc1`, for which the z-score in [1] was 1.96 (inactive); in assay [3] it was 3.45 (inactive); in assay [4] it was 1.02 (inactive); in assay [5] it was -0.431 (inactive); in assay [6], 0.212 (inactive); in assay [7], 0.568. In addition, the z-score in [8] was 1.75 (inactive); in assay [9], 1.13 (inactive); in assay [10] it was -0.0265; in assay [11], -0.339; in [12], 1.22; in [13] it was -0.981. For the same compound, the z-score is -0.97 in assay [14]; -0.304 in [15]; -1.25 in assay [16]; 0.623 (inactive) in assay [17]; -0.8 in assay [18]; -0.904 in [19]. For the same compound, the z-score in assay [20] was 1.21 (inactive). The composite z-score in [2] is -0.0276.
